Source: PubChem BioAssay (NCATS)
Inconclusive results are not listed. Activity calls are given as the source filed them. The call rests on the fitted dose curve; in most records, active means well fitted cell-killing curve with a large enough effect; inconclusive means small, poorly fitted or top-dose-only effect, or effect the other way; inactive means flat fitted curve, though single readings scatter.

How the values were obtained:
Test in all cases: Primary qHTS to identify gynecologic anti-cancer compounds using libraries of approved drugs and bioactive compounds (AID 1345084); further: nearly all actives have a fitted effect of over 55% in size
[1] = system: Hek293T; settings: Gynecologic cancer cell panel viability, ATPlite luminescence, 48 h, control line for the selectivity index; series mostly up to 57.5 µM
Procedure, shortened: (§1)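 Cytotoxicity screen measuring ATP content by luciferase luminescence. Each compound is applied at five concentrations for 48 h at 37 C with 5% CO2.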

[2] = system: JEG-3; settings: Gynecologic cancer cell panel viability, ATPlite luminescence, 48 h; series mostly up to 57.5 µM
Procedure, shortened: as §1

[3] = system: OV90; settings: Gynecologic cancer cell panel viability, ATPlite luminescence, 48 h; series mostly up to 57.5 µM
Procedure, shortened: as §1

[4] = system: PA-1; settings: Gynecologic cancer cell panel viability, ATPlite luminescence, 48 h; series mostly up to 57.5 µM
Procedure, shortened: as §1

[5] = system: SKOV3; settings: Gynecologic cancer cell panel viability, ATPlite luminescence, 48 h; series mostly up to 57.5 µM
Procedure, shortened: as §1

[6] = system: Tov-21-G; settings: Gynecologic cancer cell panel viability, ATPlite luminescence, 48 h; series mostly up to 57.5 µM
Procedure, shortened: as §1

[7] = system: Tov112D; settings: Gynecologic cancer cell panel viability, ATPlite luminescence, 48 h; series mostly up to 57.5 µM
Procedure, shortened: as §1
On the % scale 0 is the no-effect control and ±100 the full control effect.

COc1cc(C2Oc3c(O)cc(CCCO)cc3C2CO)ccc1O[C@H]1O[C@H](C)[C@@H](O)[C@H](O)[C@@H]1O (stereo partly drawn)
inactive: Potency [1] | Potency [2] | Potency [3] | Potency [4] | Potency [5] | Potency [6] | Potency [7]

CCOC(=O)c1ccc(N(C)c2csc(-c3ccccc3)n2)cc1
inactive: Potency [1] | Potency [2] | Potency [3] | Potency [4] | Potency [5] | Potency [6] | Potency [7]

O=C(c1ccccn1)c1cnn2c(-c3ccncc3)ccnc12
inactive: Potency [1] | Potency [2] | Potency [3] | Potency [4] | Potency [5] | Potency [6] | Potency [7]

COc1c(C)c2c(c(O)c1C/C=C(\C)CC/C=C(\C)CCC(=O)O)C(=O)OC2
inactive: Potency [1] | Potency [2] | Potency [3] | Potency [4] | Potency [5] | Potency [6] | Potency [7]

Cc1cc(O)c(C(C)C)cc1O[C@@H]1O[C@H](CO)[C@@H](O)[C@H](O)[C@H]1O
inactive: Potency [1] | Potency [2] | Potency [3] | Potency [4] | Potency [5] | Potency [6] | Potency [7]

CC(NC(=O)CC(=O)O)c1nc2ccccc2c(=O)[nH]1 (stereo not drawn)
inactive: Potency [1] | Potency [2] | Potency [3] | Potency [4] | Potency [5] | Potency [6] | Potency [7]

CCC1CC2C(C)=CC3CCCCC3C2(C)C2(OC(=O)C(C)(O)OC2=O)O1 (stereo not drawn)
inactive: Potency [1] | Potency [2] | Potency [3] | Potency [4] | Potency [5] | Potency [6] | Potency [7]

CN1CCC(c2c[nH]c3ccc(NC(=O)c4ccc(F)cc4)cc23)CC1
inactive: Potency [1] | Potency [2] | Potency [3] | Potency [4] | Potency [5] | Potency [6] | Potency [7]

CC(C)N(C[C@H]1O[C@@H](n2cnc3c(N)ncnc32)[C@H](O)[C@@H]1O)C1CC(CCc2nc3ccc(C(C)(C)C)cc3[nH]2)C1 (stereo partly drawn)
inactive: Potency [1] | Potency [2] | Potency [3] | Potency [4] | Potency [5] | Potency [6] | Potency [7]

C[C@@H]1O[C@@H](O[C@H]2[C@H](OC(=O)C34CCC(C)(C)CC3C3=CCC5C6(C)CC(O)C(O[C@@H]7O[C@H](CO)[C@@H](O)[C@H](O)[C@H]7O)C(C)(C(=O)O)C6CCC5(C)C3(CO)CC4)O[C@H](C)[C@H](O)[C@@H]2O)[C@H](O)[C@H](O)[C@H]1O[C@@H]1OC[C@@H](O)[C@H](O)[C@H]1O (stereo partly drawn)
inactive: activity change, negative = cytotoxicity [1] 7.78% [at 11.6 µM] | activity change, negative = cytotoxicity [2] 4.58% [at 11.6 µM] | activity change, negative = cytotoxicity [3] 3.81% [at 11.6 µM] | activity change, negative = cytotoxicity [4] 8.42% [at 11.6 µM] | activity change, negative = cytotoxicity [5] 7.96% [at 11.6 µM] | activity change, negative = cytotoxicity [6] 2.58% [at 11.6 µM] | activity change, negative = cytotoxicity [7] 2.79% [at 11.6 µM]

COC(=O)c1ccc(O[C@@H]2O[C@H](CO)[C@@H](O)[C@H](O)[C@H]2O)c(OC)c1
inactive: Potency [1] | Potency [2] | Potency [3] | Potency [4] | Potency [5] | Potency [6] | Potency [7]

O=C(NN1CCCCC1)c1nn(-c2ccc(Cl)cc2Cl)c(-c2ccc(C#Cc3ccc(C(F)(F)F)cc3)s2)c1CNS(=O)(=O)N1CCCC1
inactive: Potency [1] | Potency [2] | Potency [3] | Potency [4] | Potency [5] | Potency [6] | Potency [7]

C=C[C@H]1[C@H](O[C@@H]2O[C@H](CO[C@@H]3OC[C@](O)(CO)[C@H]3O)[C@@H](O)[C@H](O)[C@H]2O)OC=C2C(=O)OCC[C@H]21
inactive: Potency [1] | Potency [2] | Potency [3] | Potency [4] | Potency [5] | Potency [6] | Potency [7]

NS(=O)(=O)NCCNc1nonc1C(=Nc1ccc(F)c(Br)c1)NO
inactive: Potency [1] | Potency [2] | Potency [3] | Potency [4] | Potency [5] | Potency [6] | Potency [7]

CC(C)C1=CC2=CCC3[C@](C)(CCC[C@@]3(C)C(=O)O)C2CC1O (stereo partly drawn)
inactive: Potency [1] | Potency [2] | Potency [3] | Potency [4] | Potency [5] | Potency [6] | Potency [7]

CC1(CO)CC[C@]2(C(=O)O[C@@H]3O[C@H](CO)[C@@H](O)[C@H](O)[C@H]3O)CC[C@]3(C)C(=CCC4[C@@]5(C)C[C@H](O)[C@H](O[C@@H]6OC[C@@H](O)[C@H](O)[C@H]6O)[C@@](C)(CO)C5CC[C@]43C)C2C1 (stereo partly drawn)
inactive: activity change, negative = cytotoxicity [1] 6.32% [at 11.6 µM] | activity change, negative = cytotoxicity [2] 16.2% [at 11.6 µM] | activity change, negative = cytotoxicity [3] 9.02% [at 11.6 µM] | activity change, negative = cytotoxicity [4] -3.32% [at 11.6 µM] | activity change, negative = cytotoxicity [5] 2.79% [at 11.6 µM] | activity change, negative = cytotoxicity [6] 4.01% [at 11.6 µM] | activity change, negative = cytotoxicity [7] -0.665% [at 11.6 µM]

O=C(O)c1cc(O)c2cccc(O)c2c1O[C@@H]1O[C@H](CO)[C@@H](O)[C@H](O)[C@H]1O
inactive: Potency [1] | Potency [2] | Potency [3] | Potency [4] | Potency [5] | Potency [6] | Potency [7]

COc1ccc2c(c1O)OC[C@H]1c3ccc(O)cc3O[C@@H]21
inactive: Potency [1] | Potency [2] | Potency [3] | Potency [4] | Potency [5] | Potency [6] | Potency [7]

CC1(C)CCC(C)(C)c2cc3c(cc21)Sc1ccccc1N=C3c1ccc(C(=O)O)cc1
inactive: Potency [1] | Potency [2] | Potency [3] | Potency [4] | Potency [5] | Potency [6] | Potency [7]

CC(NCc1ccc(OCc2cccc(F)c2)cc1)C(N)=O (stereo not drawn)
inactive: Potency [1] | Potency [2] | Potency [3] | Potency [4] | Potency [5] | Potency [6] | Potency [7]

O=C(/C=C/c1ccc(O)cc1)O[C@H]1[C@@H]2C=CO[C@@H](O[C@@H]3O[C@H](CO)[C@@H](O)[C@H](O)[C@H]3O)[C@@H]2[C@@]2(CO)O[C@@H]12
inactive: Potency [1] | Potency [2] | Potency [3] | Potency [4] | Potency [5] | Potency [6] | Potency [7]

O=C(OCc1cccc(O)c1O[C@@H]1O[C@H](CO)[C@@H](O)[C@H](O)[C@H]1O)C1(O)C(=O)C2C=CC1C1C=CC(=O)C(O)(C(=O)OCc3cccc(O)c3O[C@@H]3O[C@H](CO)[C@@H](O)[C@H](O)[C@H]3O)C21 (stereo partly drawn)
inactive: activity change, negative = cytotoxicity [1] 8.15% [at 11.6 µM] | activity change, negative = cytotoxicity [2] 0.323% [at 11.6 µM] | activity change, negative = cytotoxicity [3] -13.1% [at 11.6 µM] | activity change, negative = cytotoxicity [4] -3.46% [at 11.6 µM] | activity change, negative = cytotoxicity [5] 4.95% [at 11.6 µM] | activity change, negative = cytotoxicity [6] 1.57% [at 11.6 µM] | activity change, negative = cytotoxicity [7] 2.56% [at 11.6 µM]

CC(=O)C1CCC2(C)C3=C(CCC12C)C1(C)CCC(=O)C(C)(C)C1CC3 (stereo not drawn)
inactive: Potency [1] | Potency [2] | Potency [3] | Potency [4] | Potency [5] | Potency [6] | Potency [7]

CCS(=O)(=O)N1CCC([C@@H](C)n2c(C)c(C(=O)NCc3c(OC)cc(C)[nH]c3=O)c3ccccc32)CC1
inactive: Potency [1] | Potency [2] | Potency [3] | Potency [4] | Potency [5] | Potency [6] | Potency [7]
